{
  "source": "the OligoGym collection",
  "data": [
    {"target": "NUDT18", "assay": "pooled miR-30 sensor sort-seq; sequence = guide strand", "details": "shRNA", "values": [
      {"sequence": "TTGATCTCCACCACCAAGTGGT", "sensor-assay potency score (higher = more potent)": 0.0788},
      {"sequence": "TCCTCCATCACCTTCCACCAAG", "sensor-assay potency score (higher = more potent)": -1.79},
      {"sequence": "TAGTTCAACCAGGTGCAGGATG", "sensor-assay potency score (higher = more potent)": -0.826}
    ]},
    {"target": "NUDT8", "assay": "pooled miR-30 sensor sort-seq; sequence = guide strand", "details": "shRNA", "values": [
      {"sequence": "ACCACATCTTGGTCAGCCGGGT", "sensor-assay potency score (higher = more potent)": -1.55},
      {"sequence": "TTGCGGATCATACACAGGCCGC", "sensor-assay potency score (higher = more potent)": -1.79},
      {"sequence": "TACACCAGCAAGCACTGGCACC", "sensor-assay potency score (higher = more potent)": -1.4},
      {"sequence": "TGGTCAGCCGGGTCGCACTTGC", "sensor-assay potency score (higher = more potent)": -1.47},
      {"sequence": "ATCTTGGTCAGCCGGGTCGCAC", "sensor-assay potency score (higher = more potent)": -1.97},
      {"sequence": "TTTGCGGATCATACACAGGCCG", "sensor-assay potency score (higher = more potent)": -0.907},
      {"sequence": "TCAGCCGGGTCGCACTTGCCGC", "sensor-assay potency score (higher = more potent)": -1.59},
      {"sequence": "TTGGTCAGCCGGGTCGCACTTG", "sensor-assay potency score (higher = more potent)": -1.16},
      {"sequence": "TGTGCACCACATCTTGGTCAGC", "sensor-assay potency score (higher = more potent)": -0.734},
      {"sequence": "TTGTGCCTCCCGGTCAGGCGGC", "sensor-assay potency score (higher = more potent)": -1.45},
      {"sequence": "TGGGAAACTGACGTCGCCCTTG", "sensor-assay potency score (higher = more potent)": -0.952},
      {"sequence": "TACAGCAGCGCCGGCACCCCAC", "sensor-assay potency score (higher = more potent)": -1.1}
    ]},
    {"target": "NUP188", "assay": "pooled miR-30 sensor sort-seq; sequence = guide strand", "details": "shRNA", "values": [
      {"sequence": "TATTGGTCTGCCTACTACCAAA", "sensor-assay potency score (higher = more potent)": -1.79},
      {"sequence": "TTTTCTTGTCCAGCTCTCCAAG", "sensor-assay potency score (higher = more potent)": -0.925},
      {"sequence": "TTACACAGGGTACAAGTCCTTG", "sensor-assay potency score (higher = more potent)": -0.672},
      {"sequence": "TAATGCTGCAGCATCTTTCGAC", "sensor-assay potency score (higher = more potent)": -0.404},
      {"sequence": "TATCGCATGAATCAGCTCCAAG", "sensor-assay potency score (higher = more potent)": -1.05},
      {"sequence": "TAGGTGTCTGTGCTGTGCCGTT", "sensor-assay potency score (higher = more potent)": -0.606},
      {"sequence": "TTGCTCTTTAAACATCTTGGTT", "sensor-assay potency score (higher = more potent)": -0.993},
      {"sequence": "TACTACATAGTATATCTCCAAG", "sensor-assay potency score (higher = more potent)": -1.14},
      {"sequence": "TAGAACAGCAATGAGGTTGTTT", "sensor-assay potency score (higher = more potent)": 0.0605},
      {"sequence": "TACTCTAACAAGGAGGTGCAGC", "sensor-assay potency score (higher = more potent)": -0.568},
      {"sequence": "TATTGATAACTGTCTGTCCTGC", "sensor-assay potency score (higher = more potent)": -0.496},
      {"sequence": "TAACTCTCTCTTCCACTGCCGG", "sensor-assay potency score (higher = more potent)": -0.922}
    ]},
    {"target": "NUP214", "assay": "pooled miR-30 sensor sort-seq; sequence = guide strand", "details": "shRNA", "values": [
      {"sequence": "TAATCTGATCACTTTGTCGAGC", "sensor-assay potency score (higher = more potent)": -0.175},
      {"sequence": "TAAAGTTCACAAATATCTCTGG", "sensor-assay potency score (higher = more potent)": 0.255},
      {"sequence": "TTTTGTTGGGATCATCTCCGGG", "sensor-assay potency score (higher = more potent)": -0.302},
      {"sequence": "TTATCAACTATTTTGTTGGGAT", "sensor-assay potency score (higher = more potent)": 0.33},
      {"sequence": "TTGACTTTGACAGCAGAGGTTG", "sensor-assay potency score (higher = more potent)": -0.446},
      {"sequence": "TAATGATGCTGTCTCTCCGTGC", "sensor-assay potency score (higher = more potent)": -0.651},
      {"sequence": "TTTGTTGGGATCATCTCCGGGT", "sensor-assay potency score (higher = more potent)": -0.0183},
      {"sequence": "TTTAGTAGGAAAAATCTGCAAG", "sensor-assay potency score (higher = more potent)": -0.492},
      {"sequence": "TAGAACATCATTCACATCTTGG", "sensor-assay potency score (higher = more potent)": -0.0154},
      {"sequence": "TTTGTTGGACACAGCAAGCAGA", "sensor-assay potency score (higher = more potent)": -0.715},
      {"sequence": "TAACTCTTCCAACTCCTTCTGA", "sensor-assay potency score (higher = more potent)": -0.0589},
      {"sequence": "TTTATCAACTATTTTGTTGGGA", "sensor-assay potency score (higher = more potent)": 1.13}
    ]}
  ]
}
